# In PubChem BioAssay:
# Calls of active or inactive are those of the source.
# Assays:
# [1] = small molecules captured by biotinylated probe aFSTL3 – biochemical, small-molecule microarray, fluorescence 635/667, stem cell growth factor project, primary screen (AID 1064); details: higher = more signal;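 further: measures binding of the biotinylated anti-FSTL3 antibody to printed compounds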
# [2] = binders from COS7 lysate, DM2A8 probe, primary screen, torsin A project, cell lysate, small-molecule microarray, fluorescence 635/667 (AID 1065); details: higher = more signal, COS7 lysate expressing mutant human TOR1A
# [3] = small molecules captured by biotinylated probe aFGF2 – biochemical, small-molecule microarray, fluorescence 635/667, stem cell growth factor project, primary screen (AID 1067); details: higher = more signal;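 further: measures binding of biotinylated aFGF2 protein to printed compounds on slides; z-score merges feature fluorescence and signal-to-noise across triplicate slides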
# [4] = small molecules captured by biotinylated probe aFGF10 – biochemical, small-molecule microarray, fluorescence 635/667, stem cell growth factor project, primary screen (AID 1071); details: higher = more signal;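 further: score merges 667 nm spot intensity and signal to noise from triplicate slides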
# [5] = biological target: Neurogenic locus notch homolog protein 2 (Homo sapiens) (UniProt Q04721); assay: small molecules binding Notch2 protein – biochemical, small-molecule microarray, 635 nm fluorescence, stem cell growth factors, primary screen (AID 1073); details: higher = more signal
# [6] = biological target: Pro-neuregulin-1, membrane-bound isoform (Homo sapiens) (UniProt Q02297); assay: small molecules binding neuregulin-1 protein – biochemical, small-molecule microarray, fluorescence 635/667, psychiatric disease protein project, primary screen (AID 1075); details: NRG1 binding, 635 nm fluorescence, higher = more signal;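 further: score combines 667 nm spot fluorescence with signal to noise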
# [7] = system: Neuregulin-1 EGF-like domain; assay: small molecules binding NRG1 EGF domain – biochemical, small-molecule microarray, 635 nm fluorescence, primary screen (AID 1081); details: higher = more signal;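 further: binding of the protein to compounds printed on small-molecule microarray slides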
# [8] = FRG1 expression reporter modulators in myotubes – cell-based, C2C12 myotubes, firefly/Renilla luciferase, luminescence, FRG1 inhibition for FSHD, primary screen (AID 1084); details: FRG1 promoter luciferase, higher = more signal, called active from +8 up or from −8 down
# [9] = small molecules captured by biotinylated probe aFST – biochemical, small-molecule microarray, fluorescence 635/667, stem cell growth factor project, primary screen (AID 1086); details: higher = more signal;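 further: score merges 667 nm fluorescence with signal-to-noise of each printed compound spot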
# [10] = binders of probe aHhip on microarray, primary screen, stem cell growth factor project, biochemical, small-molecule microarray, fluorescence 635/667 (AID 1087); details: higher = more signal;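 further: score merges spot fluorescence at 667nm with spot signal to noise ratio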
# Sequence of Neurogenic locus notch homolog protein 2 (Homo sapiens) (Q04721 whole entry, looked up, canonical isoform): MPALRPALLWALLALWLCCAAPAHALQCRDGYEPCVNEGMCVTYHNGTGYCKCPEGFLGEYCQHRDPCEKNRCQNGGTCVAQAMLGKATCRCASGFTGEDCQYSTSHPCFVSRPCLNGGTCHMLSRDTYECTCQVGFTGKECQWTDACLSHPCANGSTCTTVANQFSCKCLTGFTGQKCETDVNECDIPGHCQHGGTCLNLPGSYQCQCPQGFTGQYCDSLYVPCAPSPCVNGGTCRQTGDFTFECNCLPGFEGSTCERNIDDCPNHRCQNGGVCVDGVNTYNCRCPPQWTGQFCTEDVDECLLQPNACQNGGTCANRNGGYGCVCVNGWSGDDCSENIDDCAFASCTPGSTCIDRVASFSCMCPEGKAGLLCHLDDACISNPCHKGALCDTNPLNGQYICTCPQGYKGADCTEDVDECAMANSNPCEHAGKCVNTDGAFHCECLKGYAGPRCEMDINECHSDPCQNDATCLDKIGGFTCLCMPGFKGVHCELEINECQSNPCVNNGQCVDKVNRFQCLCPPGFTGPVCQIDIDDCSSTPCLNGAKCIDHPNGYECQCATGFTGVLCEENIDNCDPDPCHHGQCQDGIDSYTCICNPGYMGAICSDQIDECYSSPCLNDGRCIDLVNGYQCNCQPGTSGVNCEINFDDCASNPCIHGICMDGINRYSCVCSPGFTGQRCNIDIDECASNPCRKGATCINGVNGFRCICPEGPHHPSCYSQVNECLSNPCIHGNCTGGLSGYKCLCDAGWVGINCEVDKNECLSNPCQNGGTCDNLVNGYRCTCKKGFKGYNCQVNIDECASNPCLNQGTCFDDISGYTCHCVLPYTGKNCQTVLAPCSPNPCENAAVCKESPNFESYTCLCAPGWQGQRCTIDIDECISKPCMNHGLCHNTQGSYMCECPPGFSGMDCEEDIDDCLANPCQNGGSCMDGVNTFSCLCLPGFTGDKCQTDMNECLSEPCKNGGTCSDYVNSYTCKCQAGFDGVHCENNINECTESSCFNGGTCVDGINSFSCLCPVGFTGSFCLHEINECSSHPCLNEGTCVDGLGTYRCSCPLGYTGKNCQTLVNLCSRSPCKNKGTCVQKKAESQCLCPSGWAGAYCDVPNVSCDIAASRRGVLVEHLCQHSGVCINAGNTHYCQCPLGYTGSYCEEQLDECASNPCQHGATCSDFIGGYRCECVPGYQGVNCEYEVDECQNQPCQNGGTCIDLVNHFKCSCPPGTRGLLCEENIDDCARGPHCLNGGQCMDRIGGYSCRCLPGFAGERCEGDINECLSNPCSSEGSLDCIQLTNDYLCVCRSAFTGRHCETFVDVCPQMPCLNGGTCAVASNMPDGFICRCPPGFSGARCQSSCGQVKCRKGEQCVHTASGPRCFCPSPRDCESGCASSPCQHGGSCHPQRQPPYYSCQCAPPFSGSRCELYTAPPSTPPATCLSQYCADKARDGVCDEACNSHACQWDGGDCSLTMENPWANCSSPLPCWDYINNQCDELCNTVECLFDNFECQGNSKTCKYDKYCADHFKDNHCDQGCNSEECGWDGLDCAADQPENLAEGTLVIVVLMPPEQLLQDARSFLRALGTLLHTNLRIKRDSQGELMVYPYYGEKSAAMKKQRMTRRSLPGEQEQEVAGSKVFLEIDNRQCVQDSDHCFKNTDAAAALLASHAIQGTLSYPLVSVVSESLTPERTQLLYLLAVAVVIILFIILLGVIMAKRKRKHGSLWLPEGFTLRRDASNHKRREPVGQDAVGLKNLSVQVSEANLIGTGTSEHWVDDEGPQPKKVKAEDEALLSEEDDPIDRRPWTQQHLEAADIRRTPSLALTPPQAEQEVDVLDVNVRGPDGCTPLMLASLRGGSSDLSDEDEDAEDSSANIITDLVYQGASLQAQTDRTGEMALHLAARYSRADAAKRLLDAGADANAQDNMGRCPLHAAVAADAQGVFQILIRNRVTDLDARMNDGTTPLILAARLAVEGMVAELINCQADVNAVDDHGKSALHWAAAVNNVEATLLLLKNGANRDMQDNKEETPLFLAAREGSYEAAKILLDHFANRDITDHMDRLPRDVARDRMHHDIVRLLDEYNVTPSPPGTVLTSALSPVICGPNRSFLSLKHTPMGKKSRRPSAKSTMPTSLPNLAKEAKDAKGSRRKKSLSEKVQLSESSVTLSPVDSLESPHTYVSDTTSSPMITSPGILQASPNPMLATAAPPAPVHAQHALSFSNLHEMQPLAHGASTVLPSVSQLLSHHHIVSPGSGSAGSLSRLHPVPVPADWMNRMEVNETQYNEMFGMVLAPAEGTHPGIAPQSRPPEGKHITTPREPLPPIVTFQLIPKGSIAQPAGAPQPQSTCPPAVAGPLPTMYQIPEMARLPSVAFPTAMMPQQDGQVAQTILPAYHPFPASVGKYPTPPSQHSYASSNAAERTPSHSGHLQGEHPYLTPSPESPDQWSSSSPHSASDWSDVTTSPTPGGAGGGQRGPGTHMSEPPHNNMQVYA
# Sequence of Pro-neuregulin-1, membrane-bound isoform (Homo sapiens) (Q02297 whole entry, looked up, the tested form may be a part, canonical isoform): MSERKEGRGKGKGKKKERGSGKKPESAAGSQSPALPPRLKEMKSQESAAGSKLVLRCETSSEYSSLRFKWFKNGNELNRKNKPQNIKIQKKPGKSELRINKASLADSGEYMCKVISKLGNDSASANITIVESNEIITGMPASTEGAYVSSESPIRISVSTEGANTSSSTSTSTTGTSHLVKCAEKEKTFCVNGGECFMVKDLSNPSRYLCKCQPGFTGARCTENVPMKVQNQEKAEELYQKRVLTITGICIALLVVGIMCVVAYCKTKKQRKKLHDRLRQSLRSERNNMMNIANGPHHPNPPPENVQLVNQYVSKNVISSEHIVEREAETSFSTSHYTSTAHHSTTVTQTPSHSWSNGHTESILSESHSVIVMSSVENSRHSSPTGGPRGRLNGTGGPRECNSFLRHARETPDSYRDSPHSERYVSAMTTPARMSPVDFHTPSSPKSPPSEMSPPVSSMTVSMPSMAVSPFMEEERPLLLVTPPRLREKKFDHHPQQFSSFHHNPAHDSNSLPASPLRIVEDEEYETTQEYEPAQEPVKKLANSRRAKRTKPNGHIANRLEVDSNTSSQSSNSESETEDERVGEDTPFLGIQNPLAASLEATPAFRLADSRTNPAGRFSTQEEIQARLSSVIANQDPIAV
SMILES,composite z-score [1],composite z-score [2],composite z-score [3],composite z-score [4],composite z-score [5],composite z-score [6],composite z-score [7],z-score [8],composite z-score [9],composite z-score [10]
COc1ccc([Si](C)(C)[C@@H]2[C@@H](CCO)O[C@]3(C(=O)N(Cc4ccccc4)c4ccc(N5C(=O)c6ccccc6Oc6ccccc65)cc43)[C@H]2C)cc1,-0.0276,-0.662,-0.0962,0.379,-0.236,0.992,0.671,0.816 (inactive),-0.089,-0.284
CCCCC(O)C1C=CC2C(=O)N(C)C(=O)C2N1Nc1ccccc1 (stereo not given),0.645,0.0873,-0.0778,0.435,0.762,1.76,1.25,1.63 (inactive),0.632,0.128
COCCOC(=O)N1C(=O)[C@@]2(c3cc(C#CC4(O)CCCCCC4)ccc31)[C@H](c1ccc(OCCO)cc1)N1[C@H](c3ccccc3)[C@H](c3ccccc3)OC(=O)[C@H]1[C@@H]2C(=O)N1CCCCCCC1,1.81,0.437,0.466,0.276,1.25,1.77,1.29,0.222 (inactive),2.41,2.99
CCCCN1CC=CC23O[C@@H]4C=CCOC(=O)[C@@H]4[C@H]2C(=O)N(C(CO)C(C)C)[C@@H]3C1=O (stereo not given in full),0.0186,-0.438,-0.124,-0.275,-0.758,-0.397,-0.0125,0.353 (inactive),-0.288,-0.13
C=CCC(OC(C)=O)[C@@H]1[C@@H](N(Cc2cccc3ccccc23)C(=O)c2ccc(C)cc2)c2cc(OCCCO)ccc2N1C(=O)c1ccc2ccccc2n1 (stereo not given in full),-0.0635,0.552,0.01,0.238,-0.327,-0.157,0.0751,-1.44 (inactive),0.223,0.386
CC(C)C[C@@H]1NC(=O)[C@@]23C(=O)N[C@@H](Cc4ccccc4)C2[C@H](C)[C@@]2(C)O[C@H]2C3/C=C/C/C=C\CNC(=O)[C@@H](CC(C)C)NC1=O (stereo not given in full),-0.47,-0.0387,-0.0878,0.159,0.416,0.345,0.97,2.49 (inactive),0.355,-0.206
COc1ccc(C(O)C2C=CC3C(=O)N(C)C(=O)C3N2Nc2ccc([N+](=O)[O-])cc2[N+](=O)[O-])cc1OCc1ccccc1 (stereo not given),-0.0125,0.216,0.258,0.975,1.6,0.875,1.27,0.37 (inactive),1.04,-0.0296
COc1ccc([Si](C)(C)[C@@H]2[C@@H](CC(=O)N(CCO)Cc3ccccc3)O[C@]3(C(=O)N(Cc4ccc(N5CCC5=O)cc4)c4ccccc43)[C@H]2C)cc1,-0.0664,0.461,-0.0226,0.0667,0.0102,0.695,0.677,-0.192 (inactive),2.26,-0.0267
CN(C)CCCNC(=O)[C@@]1(Cc2ccccc2I)c2ccccc2C(=O)N(Cc2ccccc2)[C@H]1c1ccc(CO)cc1,-0.803,-0.451,0.106,1.02,0.647,0.834,1.39,-4.24 (inactive),0.386,-0.66
O=C1C2C=CC(C(O)C(c3ccccc3)c3ccccc3)N(Nc3ccccc3)C2C(=O)N1c1ccccc1 (stereo not given),0.35,0.0239,0.128,0.244,1.63,1.66,1.17,-0.996 (inactive),1.01,-0.318
CN(C)C(=O)[C@]1(Cc2ccccc2CN=[N+]=[N-])N=C(c2ccc(OCCCO)cc2)O[C@@H]1c1ccccc1N=[N+]=[N-],0.168,0.142,0.117,0.41,1.49,1.85,1.22,-1.04 (inactive),1.22,-0.264
N#Cc1ccc(C(O)C2C=CC3C(=O)NC(=O)C3N2Nc2ccccn2)cc1 (stereo not given),-0.0872,-0.013,-0.0692,0.311,0.905,1.41,0.511,-0.0581 (inactive),0.12,0.113
CCOC(=O)C1=CC[C@@H](c2ccccc2)N(S(=O)(=O)c2ccc(C)cc2)[C@H]1C#N,-0.18,-0.0196,-0.0381,0.848,1.25,0.741,1.29,1.04 (inactive),1.1,-0.191
C=C(COC)/C(=C/C[C@@H](OC(C)=O)c1ccccc1OCCO)c1cc(C(=O)OC)ccc1OC,0.0503,0.377,-0.116,0.785,-0.216,1.48,1.09,-0.657 (inactive),0.0581,-0.374
CCOC(=O)C1=CC[C@@H](c2ccccc2)N(S(=O)(=O)C[Si](C)(C)C)[C@H]1c1ccccc1,-0.267,0.505,-0.0181,0.389,1.25,0.652,0.924,-2.47 (inactive),1.25,-0.123
CN(C)CCCCNC(=O)[C@H]1C[C@H]2C(=O)NCC(=O)N2[C@H]1c1cccc(OCCO)c1,-0.295,-0.0314,-0.155,-0.224,-0.342,0.401,1.19,0.836 (inactive),-0.324,-0.485
CCCCCN1CC=CC23O[C@@H]4C=CCOC(=O)[C@@H]4[C@H]2C(=O)N(CCCCCO)[C@@H]3C1=O (stereo not given in full),0.346,1.8,-0.113,-1.11,-1.26,-0.48,1.29,0.391 (inactive),-0.883,-0.261
C/C=C/CN(C(=O)C#Cc1ccccc1)[C@H](CO[Si](C)(C)C(C)(C)C)c1ccccc1,0.15,0.183,-0.237,-0.77,-1.58,-0.339,-0.164,-3.24 (inactive),-0.967,-0.435
COCCOC(=O)N1C(=O)[C@@]2(c3ccccc31)[C@H](C(=O)N1CCCCCCC1)[C@H]1C(=O)O[C@H](c3ccccc3)[C@H](c3ccccc3)N1[C@@H]2c1ccc(O)cc1,3.89,1.42,0.904,0.559,1.08,1.59,1.15,-1.43 (inactive),3.43,3.37
CC=CC(O)C1C=CC2C(=O)N(C)C(=O)C2N1NC(=O)OC(C)(C)C (stereo not given),-0.0303,0.371,-0.072,0.488,1.16,0.746,1.09,0.282 (inactive),0.449,0.108
CC(C)N1CC=CC23O[C@@H]4C=CCCOC(=O)C4[C@H]2C(=O)N(CCCCCO)[C@@H]3C1=O (stereo not given in full),-0.0451,-1.06,-0.103,0.279,-0.905,1.93,1.21,-0.928 (inactive),-0.352,-0.353
C=CCC(OC(C)=O)[C@@H]1[C@@H](N(Cc2cccc3ccccc23)C(=O)c2cccc3ccccc23)c2cc(OCCCO)ccc2N1C(=O)Cc1ccc2ccccc2c1 (stereo not given in full),-0.101,-0.391,-0.116,0.19,-0.168,-0.371,-0.648,-1.89 (inactive),-0.0942,-0.166
COc1ccc([Si](C)(C)[C@H]2[C@H](CCn3cc([C@H](O)c4ccccc4)nn3)O[C@@]3(C(=O)N(c4ccccc4)c4ccccc43)[C@@H]2C)cc1,-0.0662,-0.125,-0.137,0.0529,-0.0554,0.44,0.248,-0.805 (inactive),-0.0512,-0.236
CC(C)C[C@@H]1NC(=O)[C@@H]2C[C@H](C(=O)O)[C@H](c3ccc(O)cc3)N2C1=O,-0.451,1.9,-0.121,0.338,0.529,0.833,1.23,-0.93 (inactive),0.186,0.0373
COCCOC(=O)N1C(=O)[C@@]2(c3cc(C#CCCO)ccc31)[C@H](C(=O)N1CCc3cc(OC)c(OC)cc3C1)[C@H]1C(=O)O[C@H](c3ccccc3)[C@H](c3ccccc3)N1[C@@H]2c1ccccc1OCCO,-0.327,0.255,-0.0336,1,1.47,0.317,1.19,-0.742 (inactive),0.0205,-0.111
CCCCC(O)C1C=CC2C(=O)NC(=O)C2N1Nc1ccccn1 (stereo not given),-0.197,-0.0611,-0.0691,0.329,0.949,0.699,0.683,0.86 (inactive),0.0344,-0.128
COCCOC(=O)N1C(=O)[C@@]2(c3cc(C#CCC(C(=O)OC)C(=O)OC)ccc31)[C@H](c1ccc(OCCO)cc1)N1[C@H](c3ccccc3)[C@H](c3ccccc3)OC(=O)[C@H]1[C@@H]2C(=O)N1CCCCCCC1,3.74,1.64,0.671,0.304,1.37,0.812,1.3,0.562 (inactive),3.32,3.43
CCCC[C@H]1OB(O)C[C@H]2C1=C(C)C[C@H]1C(=O)C=CC(=O)[C@H]12,-0.567,-0.0474,-0.0887,0.309,0.425,0.532,0.698,0.358 (inactive),0.189,0.176
CCC[C@@H]1[C@@H](Sc2ccccc2)[C@@H](C(=O)O)[C@H](c2ccc(C)cc2)N1S(=O)(=O)c1ccc(C)cc1,-0.259,0.175,0.0213,0.894,1.67,1.15,1.34,-4.1 (inactive),1.11,-0.0618
COc1cc(OC)c(C(O)C2C=CC3C(=O)N(c4ccccc4)C(=O)C3N2Nc2ccccc2F)cc1Br (stereo not given),0.0776,0.948,0.0619,0.61,1.44,1.74,1.25,0.0172 (inactive),1.53,-0.0088
